Data on 10 compounds can be found in PubChem BioAssay (Tox21).

Experiment [1] addresses Luciferin 4-monooxygenase (Photinus pyralis) (UniProt P08659). As to the kind of experiment: qHTS assay to identify small molecule inhibitors of firefly luciferase (AID 1224835). Further: on the % scale 0 is the no-effect control and ±100 the full control effect; nearly all actives have a fitted effect of over 25% in size. In short, it runs like this: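 Biochemical qHTS: compounds run as interplate titrations against purified firefly enzyme, with D-luciferin and ATP each at its KM concentration. Light output recorded by CCD imaging.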

A short description of experiment [2]: qHTS assay to identify small molecule agonists of the constitutive androstane receptor (CAR) signaling pathway - cell viability counter screen (AID 1224836). Further: on the % scale 0 is the no-effect control and ±100 the full control effect; nearly all actives have a fitted effect of over 45% in size. An outline of the steps:
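Compound titrations (15 concentrations) went onto HepG2-CYP2B6-hCAR cells 4 h after seeding, alongside PK11195 at a final 0.75 uM; a 23 h, 37 C/5% CO2 incubation preceded CellTiter-Fluor viability measurement.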
On the technique in general: In qHTS, concentration-response curves come from the screen itself.

Experiment [3] is described as follows: qHTS assay to identify small molecule antagonists of the constitutive androstane receptor (CAR) signaling pathway - cell viability counter screen (AID 1224837). Further: on the % scale 0 is the no-effect control and ±100 the full control effect; nearly all actives have a fitted effect of over 45% in size. In short, it runs like this: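 HepG2 cells stably expressing hCAR and a CYP2B6-2.2kb reporter were plated and pre-incubated 4 hr at 37 C/5% CO2, then given compounds at 15 concentrations plus 50 nM CITCO (final). After 23 hr, viability was read by CellTiter-Fluor fluorescence.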

Experiment [4] deals with Nuclear receptor subfamily 1 group I member 3 (Homo sapiens) (UniProt Q14994). As to the kind of experiment: qHTS assay to identify small molecule antagonists of the constitutive androstane receptor (CAR) signaling pathway (AID 1224838). Further: on the % scale 0 is the no-effect control and ±100 the full control effect; nearly all actives have a fitted effect of over 40% in size. In short, it runs like this:
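HepG2 cells stably co-transfected with hCAR and a CYP2B6-2.2kb luciferase reporter were seeded 4 h before compound addition at 15 concentrations. Cells were stimulated with 50 nM CITCO (final) for 24 h at 37 C; luciferase luminescence was then read.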

Experiment [5] shares this target. As to the kind of experiment: qHTS assay to identify small molecule agonists of the constitutive androstane receptor (CAR) signaling pathway (AID 1224839).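 Further: HepG2 cells stably carrying human CAR and a CYP2B6 luciferase reporter; on the % scale 0 is the no-effect control and ±100 the full control effect; nearly all actives have a fitted effect of over 15% in size.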 In short, it runs like this:
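In this screen, CAR-driven CYP2B6 promoter activity is measured by luminescence in HepG2-CYP2B6-hCAR cells after 24 h with test compounds and 0.75 uM PK11195 (final concentration).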

Experiment [6] can be described thus: qHTS assay to identify small molecule antagonists of the estrogen related receptor signaling pathway with the pleiotropic PPARgamma coactivator (PGC) from Tox21 10K library - cell viability counter screen (AID 1224840; active means well fitted cell-killing curve with a large enough effect in the repeat runs, not every such curve was filed as active; further: on the % scale 0 is the no-effect control and ±100 the full control effect; nearly all actives have a fitted effect of over 40% in size). An outline of the steps:
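PGC/ERR cells were seeded at 2,000 cells/well and left 6 hours at 37 C/5% CO2 before pin-tool addition of compounds in DMSO. After 17.5 hours at 37 C, CellTiter-Fluor was added and fluorescence read 30 minutes later.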

Experiment [7] deals with Thyrotropin receptor (Homo sapiens) (UniProt P16473). As to the kind of experiment: qHTS assay to identify small molecule agonists of the thyroid stimulating hormone receptor (TSHR) signaling pathway (AID 1224843; calls by dose curve; further: on the % scale 0 is the no-effect control and ±100 the full control effect; nearly all actives have a fitted effect of over 45% in size). In short, it runs like this:
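TSHR-HEK293 cells in agonist mode, 30 min room-temperature step, then cAMP measured by competitive HTRF (cAMP-d2 with anti-cAMP cryptate) after 1 h at room temperature. Tested at 15 concentrations in triplicate.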

Experiment [8] can be described thus: qHTS assay to identify small molecule agonists of the hypoxia (HIF-1) signaling pathway - cell viability counter screen (AID 1224844; calls by dose curve; further: on the % scale 0 is the no-effect control and ±100 the full control effect; nearly all actives have a fitted effect of over 50% in size). An outline of the steps:
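HRE-bla ME-180 cells in medium with 0.5% dialyzed FBS were preincubated 5 hrs at 37C, exposed to compounds for 17 hrs, then viability was read as CellTiter-Glo luminescence after 30 min at room temperature, in the reporter wells.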

Experiment [9] can be described thus: qHTS assay to identify small molecule agonists of H2AX (AID 1224845; active means well fitted activation curve with a large enough effect in the signal ratio in the repeat runs, not every such curve was filed as active; the % refers to the signal ratio; further: on the % scale 0 is the no-effect control and ±100 the full control effect). An outline of the steps: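 Wild-type CHO-K1 cells, plated overnight, exposed 3hr at 37C to 15 concentrations (0.76% DMSO final). Lysed, then HTRF anti-pH2AX (S139) cryptate and anti-H2AX-d2 antibodies, 24 hr room temperature; 665/620 nm emission read.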
A short description of experiment [10]: qHTS assay to identify small molecule agonists of the hypoxia (HIF-1) signaling pathway (AID 1224846; active means well fitted activation curve with a large enough effect in the signal ratio in the repeat runs, not every such curve was filed as active; the % refers to the signal ratio; further: on the % scale 0 is the no-effect control and ±100 the full control effect). An outline of the steps:
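HRE-bla ME-180 cells (beta-lactamase reporter under hypoxia response element) were plated at 2,000 cells/well in medium with 0.5% dialyzed FBS, rested 5 hrs, then given compounds in DMSO for 17 hrs at 37C, 5% CO2. Reporter induction was read with CCF4-AM FRET substrate.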

Experiment [11] is described as follows: qHTS assay to identify small molecule agonists of H2AX - cell viability counter screen (AID 1224847; calls by dose curve; further: top concentration of the series differs between compounds; on the % scale 0 is the no-effect control and ±100 the full control effect; nearly all actives have a fitted effect of over 30% in size). An outline of the steps: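 Read-out: CellTiter-Glo luminescence, 30 min RT. Cells: wild-type CHO-K1, 1000/well, 10% FBS, plated overnight at 37C. Treatment: 15 concentrations, 3 hr, 37C, 0.76% DMSO.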
The nature of experiment [12]: qHTS RealTime-Glo MT Cell Viability Assay in HepG2 cells - 24 hour (AID 1224867). Further: on the % scale 0 is the no-effect control and ±100 the full control effect; nearly all actives have a fitted effect of over 50% in size. In short, it runs like this: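 Luminescence read-out: viable HepG2 cells reduce a prosubstrate to a NanoLuc substrate, giving a signal proportional to live cell number. Reads taken at 0, 8, 16, 24, 32 and 40 h of compound exposure at 37 C.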
The nature of experiment [13]: A CellTox Green Cytotoxicity Assay to monitor cytotoxicity in HEK293 cells - 0 hour (AID 1224869). Further: on the % scale 0 is the no-effect control and ±100 the full control effect; nearly all actives have a fitted effect of over 50% in size. An outline of the steps:
(§1)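 HEK293 cells premixed with CellTox Green dye were seeded at 600 cells/well and left 5 h at 37 C/5% CO2 before pin transfer of 23 nL compound in DMSO. Fluorescence from dye bound to dead-cell DNA was read during 40 h treatment.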

A short description of experiment [14]: qHTS RealTime-Glo MT Cell Viability Assay in HepG2 cells - 40 hour (AID 1224870). Further: on the % scale 0 is the no-effect control and ±100 the full control effect; nearly all actives have a fitted effect of over 50% in size. In short, it runs like this:
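HepG2 cells (600/well) mixed with RealTime-Glo MT reagent, settled 5 h at 37 C/5% CO2 before compound addition. Nonlytic NanoLuc luminescence from viable-cell prosubstrate reduction read repeatedly during 40 h treatment at 37 C.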

The nature of experiment [15]: A CellTox Green Cytotoxicity Assay to monitor cytotoxicity in HEK293 cells - 40 hour (AID 1224871). Further: on the % scale 0 is the no-effect control and ±100 the full control effect; nearly all actives have a fitted effect of over 45% in size. In short, it runs like this:
as §1

Experiment [16] can be described thus: qHTS RealTime-Glo MT Cell Viability Assay in HEK293 cells - 32 hour (AID 1224868). An outline of the steps: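 Nonlytic real-time viability readout: viable cells convert prosubstrate to NanoLuc substrate, giving luminescence proportional to live cell number. HEK293, 600 cells/well, compound added after 5 h, continuous culture at 37 C.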
A short description of experiment [17]: qHTS assay to identify small molecule agonists of the estrogen related receptor signaling pathway with the pleiotropic PPARgamma coactivator (PGC) from Tox21 10K library (AID 1224842). Further: on the % scale 0 is the no-effect control and ±100 the full control effect; nearly all actives have a fitted effect of over 15% in size. An outline of the steps: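 PGC/ERR reporter cell line, 2,000 cells per well, incubated 6 h at 37 C before 23 nL compound in DMSO was added. After 18 h at 37 C, One-Glo luminescence read following 30 min at room temperature.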

A short description of experiment [18]: qHTS assay to identify small molecule antagonists of the estrogen related receptor (ERR) signaling pathway from Tox21 library (AID 1224848). An outline of the steps: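 ERR reporter cell line (from NTP) seeded 2,000 cells/well, rested 6 h at 37 C/5% CO2, then pin-dosed with compounds in DMSO. After 18 h at 37 C, ONE-Glo added; luminescence read after 30 min at room temperature.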

Experiment [19] is described as follows: qHTS assay to identify small molecule agonists of the estrogen related receptor (ERR) signaling pathway from Tox21 library (AID 1224849; calls by dose curve; further: on the % scale 0 is the no-effect control and ±100 the full control effect; nearly all actives have a fitted effect of over 15% in size). The following applies: ERR reporter cell line, ONE-Glo luciferase, 18 h; at 92.4 µM (top of the series) unless noted. An outline of the steps: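 ERR reporter cell line (NTP) seeded, rested 6 h at 37 C/5% CO2, then pinned with Tox21 compounds in DMSO. After 18 h at 37 C, ONE-Glo luciferase luminescence was read following 30 min at room temperature.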

A number with no mark means an inactive call. Records with an inconclusive call do not appear. Active and inactive are the calls of the source. Unless noted, the call rests on the fitted dose curve; in most records, active means well fitted curve in the direction sought with a large enough effect in the repeat runs; inconclusive means weak or mixed curves; inactive means no such curve, though single readings can be large; an effect the other way counts as inactive or inconclusive.

Sequence of Luciferin 4-monooxygenase (Photinus pyralis) (P08659 whole entry, looked up): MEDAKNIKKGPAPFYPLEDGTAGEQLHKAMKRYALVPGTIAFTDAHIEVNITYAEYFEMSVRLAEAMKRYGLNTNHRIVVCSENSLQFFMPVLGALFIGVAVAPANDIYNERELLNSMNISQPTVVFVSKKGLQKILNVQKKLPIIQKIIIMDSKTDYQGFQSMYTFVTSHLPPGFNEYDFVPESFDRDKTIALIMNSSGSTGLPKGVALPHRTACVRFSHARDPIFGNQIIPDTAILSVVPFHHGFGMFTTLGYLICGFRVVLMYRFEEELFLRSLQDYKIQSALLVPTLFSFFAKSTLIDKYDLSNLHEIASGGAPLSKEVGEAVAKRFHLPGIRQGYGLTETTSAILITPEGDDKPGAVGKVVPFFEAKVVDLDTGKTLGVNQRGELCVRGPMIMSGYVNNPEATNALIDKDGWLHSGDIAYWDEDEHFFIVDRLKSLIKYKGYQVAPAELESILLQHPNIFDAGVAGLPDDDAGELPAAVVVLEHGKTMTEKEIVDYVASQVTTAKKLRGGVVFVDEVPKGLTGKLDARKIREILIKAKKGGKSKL
Sequence of Nuclear receptor subfamily 1 group I member 3 (Homo sapiens) (Q14994 whole entry, looked up): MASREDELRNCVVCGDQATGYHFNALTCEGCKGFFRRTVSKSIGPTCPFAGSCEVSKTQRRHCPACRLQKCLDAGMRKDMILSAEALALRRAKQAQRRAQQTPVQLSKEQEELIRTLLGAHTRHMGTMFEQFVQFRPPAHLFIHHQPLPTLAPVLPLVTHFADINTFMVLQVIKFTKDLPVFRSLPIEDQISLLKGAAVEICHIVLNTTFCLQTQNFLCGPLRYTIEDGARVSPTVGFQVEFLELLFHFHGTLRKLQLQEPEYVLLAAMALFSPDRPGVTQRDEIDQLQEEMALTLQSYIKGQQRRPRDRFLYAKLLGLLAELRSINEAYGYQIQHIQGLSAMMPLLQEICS
Sequence of Thyrotropin receptor (Homo sapiens) (P16473 whole entry, looked up): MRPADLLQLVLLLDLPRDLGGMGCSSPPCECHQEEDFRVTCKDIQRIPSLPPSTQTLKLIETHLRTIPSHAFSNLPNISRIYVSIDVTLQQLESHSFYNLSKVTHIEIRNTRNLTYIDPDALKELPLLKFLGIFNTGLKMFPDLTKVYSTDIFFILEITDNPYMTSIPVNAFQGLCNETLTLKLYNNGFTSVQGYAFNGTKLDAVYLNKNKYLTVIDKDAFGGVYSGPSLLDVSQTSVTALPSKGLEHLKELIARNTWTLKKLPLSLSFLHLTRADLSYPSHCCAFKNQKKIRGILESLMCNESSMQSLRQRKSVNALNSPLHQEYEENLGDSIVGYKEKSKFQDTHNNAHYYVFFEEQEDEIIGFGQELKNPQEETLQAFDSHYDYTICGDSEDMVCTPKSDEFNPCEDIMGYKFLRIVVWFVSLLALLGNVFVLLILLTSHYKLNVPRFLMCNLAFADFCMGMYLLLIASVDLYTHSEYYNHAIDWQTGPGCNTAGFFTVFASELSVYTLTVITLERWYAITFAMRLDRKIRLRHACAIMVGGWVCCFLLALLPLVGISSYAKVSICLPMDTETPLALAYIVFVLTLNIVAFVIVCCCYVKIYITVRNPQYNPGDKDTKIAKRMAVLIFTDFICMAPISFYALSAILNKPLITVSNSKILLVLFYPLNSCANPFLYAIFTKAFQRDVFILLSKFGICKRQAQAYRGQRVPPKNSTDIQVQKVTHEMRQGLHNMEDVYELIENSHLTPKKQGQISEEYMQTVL

On to `O=C(CCCN1CCC(n2c(=O)[nH]c3ccccc32)CC1)c1ccc(F)cc1`, for which the Potency entry in [1], in experiment [2], in experiment [3], in experiment [4], in [5] and in experiment [6] was “inactive” each time. Further, the Potency entry in [7], in experiment [8], in [9], in [11], in [12] and in experiment [13] was “inactive” each time. For the same compound, the Potency result in experiment [14] and in [15] was “inactive” throughout. In addition, the result in experiment [10] was inactive.
Regarding `Nc1cc2c3c(c1)C(c1ccccc1)=N[C@@H](NC(=O)c1cccnc1)C(=O)N3CC2`, the Potency result in experiment [1], in experiment [2], in experiment [3], in [4], in experiment [5] and in experiment [6] was “inactive” throughout. The Potency result in experiment [7], in [8], in experiment [9], in [11], in [12] and in experiment [13] was “inactive” each time. Also, the Potency result in experiment [14] and in experiment [15] was “inactive” each time. In experiment [10], the outcome was inactive.
For `O=[N+]([O-])c1cccc(O)c1`, the Potency entry in experiment [1], in experiment [2], in experiment [3], in [4], in experiment [5] and in experiment [6] was “inactive” throughout. Moreover, the Potency result in experiment [8], in experiment [9], in experiment [12], in experiment [16], in experiment [13] and in [14] was “inactive” each time. For the same compound, in [15], the Potency result was “inactive”. In addition, the compound was classed as inactive in [10].
With `c1ccc(N2CCNCC2)cc1`, the Potency entry in [1], in [2], in [3], in [4], in experiment [5] and in experiment [6] was “inactive” each time. In addition, the Potency entry in [8], in experiment [9], in experiment [11], in experiment [12], in [16] and in [13] was “inactive” in each case. Moreover, in experiment [14], the Potency entry is “inactive”. Moreover, the result in experiment [10] was inactive.
For `Clc1cccc(N2CCNCC2)c1`, the Potency result in [1], in [2], in experiment [3], in experiment [4], in experiment [5] and in [6] was “inactive” throughout. Moreover, the Potency result in experiment [7], in experiment [8], in experiment [9], in experiment [11], in experiment [12] and in experiment [16] was “inactive” each time. Besides, the Potency result in experiment [13], in experiment [14] and in experiment [15] was “inactive” each time.
On to `COc1ccc(C(=O)N2CCCC2=O)cc1`, for which the Potency entry in experiment [1], in experiment [2], in [3], in [4], in experiment [6] and in experiment [8] was “inactive” in each case. Also, the Potency result in experiment [9], in [11], in experiment [12], in experiment [16], in experiment [13] and in [14] was “inactive” throughout. Besides, the Potency entry in experiment [15] was “inactive”.
With `OC(c1ccc(F)cc1)(c1cncnc1)c1ccccc1Cl` (stereo not drawn), the Potency result in [1], in experiment [2], in [3], in experiment [4], in [6] and in experiment [8] was “inactive” each time. Further, the Potency result in experiment [9], in experiment [11], in experiment [12], in experiment [16], in experiment [13] and in experiment [14] was “inactive” throughout. Besides, the compound was classed as inactive in experiment [10].
As for `CN1C[C@@H](NS(=O)(=O)N(C)C)C[C@@H]2c3cccc4c3c(cn4C)C[C@H]21`, the Potency result in [1], in experiment [2], in experiment [3], in [4], in experiment [6] and in experiment [7] was “inactive” in each case. Also, the Potency entry in [8], in experiment [9], in experiment [11], in [12], in experiment [13] and in [14] was “inactive” each time. In addition, the Potency entry in [15] is “inactive”. Besides, in experiment [10], the outcome was inactive.
`CC1(C(=O)Nc2ccc(O)c(Cl)c2Cl)CCCCC1`: the Potency result in experiment [1], in [2], in [3], in [5], in [6] and in [8] was “inactive” throughout. Moreover, the Potency entry in [12], in experiment [13] and in experiment [14] was “inactive” throughout. The result in experiment [17] and in [10] was inactive. Also, in experiment [18], the Potency was 61.1 µM (active). Also, the activity change, positive = activation in [19] is -35.4%.
Turning to `CCC(=O)C(CCN(C)C)(c1ccccc1)c1ccccc1`, the Potency result in experiment [1], in experiment [2], in [3], in [5], in [6] and in [8] was “inactive” each time. The Potency result in experiment [11], in experiment [12], in [13], in experiment [14] and in experiment [15] was “inactive” each time. In addition, in experiment [10], the compound was called inactive.
